# Laboratory results: publication PMC4336329 (PLoS ONE, 2015)
# Out of some 310,000 compounds screened, about 14,000 (4.5%) showed an effect of 50% or more. The effect is printed as a negative number. For the sample, strong results were picked, then their nearest neighbours and some compounds at random.
# Target: human ether-à-go-go-related gene (hERG) potassium channel (human, UniProt Q12809)
# Test: primary screen, population patch clamp on CHO cells stably expressing hERG; higher = less effect of the substance
# 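Note: peak tail current of the secondary pulse compared with the same well before compound.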
# human ether-à-go-go-related gene (hERG) potassium channel, sequence (Q12809 whole entry, looked up): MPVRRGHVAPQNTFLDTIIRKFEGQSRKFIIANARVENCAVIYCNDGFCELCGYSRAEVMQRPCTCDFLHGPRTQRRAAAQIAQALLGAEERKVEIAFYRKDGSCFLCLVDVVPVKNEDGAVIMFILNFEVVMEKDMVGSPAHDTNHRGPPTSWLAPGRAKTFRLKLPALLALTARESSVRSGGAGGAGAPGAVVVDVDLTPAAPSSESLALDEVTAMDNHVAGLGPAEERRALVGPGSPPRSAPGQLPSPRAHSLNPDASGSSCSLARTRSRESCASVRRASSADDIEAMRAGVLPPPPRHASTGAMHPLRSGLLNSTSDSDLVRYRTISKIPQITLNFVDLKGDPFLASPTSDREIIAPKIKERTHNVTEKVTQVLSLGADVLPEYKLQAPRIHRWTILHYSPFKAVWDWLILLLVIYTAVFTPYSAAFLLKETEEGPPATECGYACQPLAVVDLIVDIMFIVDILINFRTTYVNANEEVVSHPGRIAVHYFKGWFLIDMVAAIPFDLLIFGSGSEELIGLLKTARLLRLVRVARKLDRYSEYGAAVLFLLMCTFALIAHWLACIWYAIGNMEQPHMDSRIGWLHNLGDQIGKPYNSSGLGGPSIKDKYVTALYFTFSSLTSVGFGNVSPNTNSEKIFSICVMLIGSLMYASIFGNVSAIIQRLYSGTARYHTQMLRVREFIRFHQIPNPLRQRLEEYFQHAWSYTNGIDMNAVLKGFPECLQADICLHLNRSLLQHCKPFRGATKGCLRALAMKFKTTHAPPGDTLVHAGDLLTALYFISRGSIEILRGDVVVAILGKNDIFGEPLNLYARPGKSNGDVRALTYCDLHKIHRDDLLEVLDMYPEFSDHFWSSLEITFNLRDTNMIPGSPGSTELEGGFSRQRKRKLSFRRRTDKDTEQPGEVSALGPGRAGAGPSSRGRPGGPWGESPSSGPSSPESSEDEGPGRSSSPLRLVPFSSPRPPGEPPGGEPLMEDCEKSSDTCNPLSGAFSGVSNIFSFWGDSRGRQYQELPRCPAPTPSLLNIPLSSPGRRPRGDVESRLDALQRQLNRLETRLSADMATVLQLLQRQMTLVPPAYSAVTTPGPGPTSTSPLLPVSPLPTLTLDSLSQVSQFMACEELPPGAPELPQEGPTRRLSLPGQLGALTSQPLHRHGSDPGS
row,SMILES,"hERG current change (%, negative = inhibition) at 10uM"
1,O=S(=O)(c1ccc(S(=O)(=O)n2cnc3ccccc32)cc1)N1CCCCCC1,3.15%
2,Cc1c(N=Cc2c(O)n(Cc3ccc(F)cc3)c(=O)[nH]c2=O)c(=O)n(-c2ccccc2)n1C,-26%
3,Cc1nn(-c2ccccc2)c(Cl)c1/C=N/NC(=O)c1ccccc1F,14.6%
4,O=C(Nc1cc(C(F)(F)F)ccc1Cl)C(Sc1cccc[n+]1[O-])c1ccccc1 (centres unmarked),-14.5%
5,COc1ccc(CN(CC2CCC(C(=O)O)CC2)C(=S)Nc2cc(C)cc(C)c2)cc1 (centres unmarked),19.6%
6,COc1ccc(NC(=O)N2CCC(Cc3ccccc3)CC2)cc1,-3.45%
7,COC(=O)c1c(C(=O)OC)c(-c2ccc(F)cc2)n2c1CS(=O)C2 (centres unmarked),26.7%
8,COc1ccc(NS(=O)(=O)c2ccc(N3CCCC3)c(NC(=S)Nc3cccc(S(=O)(=O)N(C)C)c3)c2)cc1,18.1%
9,COc1ccc(CNC(=O)COC(=O)/C=C/c2cccc(Br)c2)cc1OC,30.1%
10,Cc1cccc(NC(=O)C(Cc2ccccc2)n2cccc2)c1 (centres unmarked),-51.2%
11,COc1cc(C(=O)NCCCn2ccnc2)cc(OC)c1OC.Cl,20.6%
12,CC(C)(C)c1ccc(C(=O)NC2CCN(Cc3ccccc3)CC2)cc1,-65.3%
13,CC(=O)N1CCN(c2ccc(NC(=O)c3cccc(Cl)c3)cc2)CC1,-7.02%
14,O=C(c1ccco1)N1CCN(C(=O)c2sccc2-c2ccccc2)CC1,-8.12%
15,Cc1ccc(C2CC(=O)C=C(O)C2)cc1 (centres unmarked),3.29%
16,CC1CC(=O)N(CC(=O)Nc2cccc(F)c2)c2ccccc2S1(=O)=O (centres unmarked),-4.3%
17,Cc1cc(OCCCn2ccnc2)ccc1[N+](=O)[O-].O=C(O)C(=O)O,-2.51%
18,Cc1nc2ccccc2n1C1CCN(CC(=O)NCc2ccc(F)cc2)CC1,-58%
19,C/C(=N\NC(=O)c1cc(-c2ccncc2)nc2ccccc12)c1ccc(OC(F)F)cc1,-56.1%
20,O=C(Nc1ccc2c(c1)OCO2)c1cccc(S(=O)(=O)N2CCCC2)c1,-15.9%
21,c1ccc2sc(SCSc3nc4ccccc4s3)nc2c1,15.8%

row,SMILES,"hERG current change (%, negative = inhibition) at 10uM"
1,COc1ccc(-c2noc(N3CCC(C(=O)NCc4ccccc4Cl)CC3)n2)cc1,-11.9%
2,Cc1ccc(N=CC2=C(O)CC(c3ccccc3Cl)CC2=O)cc1 (centres unmarked),-6.91%
3,COc1ccc(Cl)cc1NC(=O)CN1CCC(n2nnc3cc(F)ccc32)CC1,-7.93%
4,Cc1cc(C)c2c(N)c3ccccc3nc2n1,-53.9%
5,Cc1ccc(C(=O)NNC(=O)/C=C\C(=O)O)cc1,6.41%
6,O=C(N/N=C\c1cc([N+](=O)[O-])ccc1N1CCCC1)c1ccccn1,-3.3%
7,Cl.O=C(COc1ccc(Cl)cc1)N(c1ccccc1Cl)C1CN2CCC1CC2 (centres unmarked),-50.5%
8,COC(=O)C1=C(c2ccc(F)cc2F)C[C@@H]2CC[C@H]1N2C(=O)NC1Cc2ccccc2C1,-16.9%
9,Cc1cc(C(=O)CSc2nnc(NCc3ccccc3)s2)c(C)n1C,-9.15%
10,CC(C)CCN1CC(C(=O)N2CCN(c3ccc(F)cc3)CC2)CC1=O (centres unmarked),-25.4%
11,CS(=O)(=O)NCCCCNc1ccc(C(F)(F)F)cc1[N+](=O)[O-],-56.8%
12,Ic1ccccc1CN[C@@H]1C2CCN(CC2)[C@@H]1C(c1ccccc1)c1ccccc1.O.O=C(O)C(=O)O,-69.7%
13,c1ccc(-c2ccc(CN3C[C@@H]4C(c5ccccc5)C5(c6ccccc6)CC4(C5)[C@H]3c3ccccc3)cc2)cc1 (some centres unmarked),-5.02%
14,CCCCN(C)CCC(=O)Nc1ccc(OC)cc1OC,5.11%
15,C=CCN1C(=O)C2(C(C(=O)c3ccc(C)o3)=C(O)C(=O)N2CCCN2CCOCC2)c2ccccc21 (centres unmarked),3.04%
16,Cc1cc2oc(=O)cc(CN3CCN(S(=O)(=O)/C=C/c4ccccc4)CC3)c2cc1C,1.24%
17,Cl.N=c1n(CCO)c2ccccc2n1CCOc1ccc(Cl)cc1Cl,-63.8%
18,N#C/C(=C\c1ccc(F)c(Cl)c1)S(=O)(=O)c1ccccn1,-6.64%
19,CN(CC(=O)Nc1ccc(Cl)c(C(F)(F)F)c1)C(=O)CCN1C(=O)C2CC=CCC2C1=O (centres unmarked),-37.2%
20,Cc1ccccc1S(=O)(=O)Nc1nc2ccccc2nc1N1CCOCC1,7.22%
21,COc1ccc(-c2cc(C(=O)NCCCN3CCOCC3)c3ccccc3n2)cc1OC,-7.5%

row,SMILES,"hERG current change (%, negative = inhibition) at 10uM"
1,CCOC(=O)CCNC(=O)N1CCCC(N(C)CCc2ccc(OC)c(OC)c2)C1 (centres unmarked),-6.37%
2,COc1ccccc1-n1cnnc1SCC(=O)Nc1ncc(Cl)cc1Cl,-0.265%
3,Cc1cccc(OCC(=O)N2CCCc3ccccc32)c1,8.85%
4,COc1ccc(CCC(=O)NCC(c2ccco2)N2CCc3ccccc32)cc1 (centres unmarked),-44.2%
5,Cc1ccc(NC(=O)CSC(N)=O)cc1Cl,7.5%
6,COc1ccc(CCNC(=O)c2sc3cc(C)ccc3c2Cl)cc1,3.77%
7,CCOc1ccc(S(=O)(=O)N2CCC(C(=O)OC(C)C(=O)N3CCOCC3)CC2)cc1 (centres unmarked),-25.2%
8,Cc1ccc(-n2nc3c(=O)n(CC(=O)NCCc4ccc(Cl)cc4)nc(C)c3c2C)cc1,-10.2%
9,CCCCNC(=O)O[C@H]1C[C@@H]2CCN3C(=O)CCC[C@H]([C@H]1CC)[C@H]23,-8.19%
10,C=CCCC(=O)NC1CC(C)(C)Cc2c1cnn2-c1ccc(OC)cc1 (centres unmarked),-46%
11,O=C(c1cc(COc2ccc3ncccc3c2)on1)N1CCC[C@H]1CO,4.88%
12,Cc1c(Cl)cccc1-c1ccc(CNCc2ccccn2)o1.Cl,8.15%
13,COc1cccc(CNCCO)c1OCc1ccccc1.Cl,-1.31%
14,O=C(O)C(Cc1ccccc1)n1cnnn1 (centres unmarked),7.85%
15,Cc1nn(Cc2ccc(Cl)cc2)c(C)c1NC(=O)c1c(-c2ccccc2)noc1C,-65.1%
16,O=C(NCCCN1CCCC1=O)NC1CCCCC1,10.9%
17,Cc1nc2ccccn2c1C(=O)NCc1cccnc1,-3.36%
18,Cc1c(NC(=O)c2ccco2)cccc1-c1nc2cccnc2s1,-45.8%
19,CCc1ccc2c(CN3CCc4cc(OC)c(OC)cc4C3)cc(=O)oc2c1,-66%
20,O=C(O)C(=O)O.O=[N+]([O-])c1cccc(CN2CCN(Cc3ccc(Cl)cc3)CC2)c1,-70.8%
